Test results from PubChem BioAssay (EPA / NIEHS).
Records with an inconclusive call do not appear. The source made the active and inactive calls. How the source made its calls: active means hit-call score of the fitted dose curve at least 0.9, where 1 is the maximum; inconclusive means response in the unintended direction; inactive means score below 0.9.

biological target: Estrogen receptor (Homo sapiens) (UniProt P03372); test: CCTE_Deisenroth_AIME_384WELL_LUC_Active: CCTE's 384-well Estrogen Receptor Transactivation Assay with AIME metabolic competence (ERTA luciferase; metabolism positive), Deisenroth Lab (AID 2284030)
Sequence (P03372 whole entry, looked up): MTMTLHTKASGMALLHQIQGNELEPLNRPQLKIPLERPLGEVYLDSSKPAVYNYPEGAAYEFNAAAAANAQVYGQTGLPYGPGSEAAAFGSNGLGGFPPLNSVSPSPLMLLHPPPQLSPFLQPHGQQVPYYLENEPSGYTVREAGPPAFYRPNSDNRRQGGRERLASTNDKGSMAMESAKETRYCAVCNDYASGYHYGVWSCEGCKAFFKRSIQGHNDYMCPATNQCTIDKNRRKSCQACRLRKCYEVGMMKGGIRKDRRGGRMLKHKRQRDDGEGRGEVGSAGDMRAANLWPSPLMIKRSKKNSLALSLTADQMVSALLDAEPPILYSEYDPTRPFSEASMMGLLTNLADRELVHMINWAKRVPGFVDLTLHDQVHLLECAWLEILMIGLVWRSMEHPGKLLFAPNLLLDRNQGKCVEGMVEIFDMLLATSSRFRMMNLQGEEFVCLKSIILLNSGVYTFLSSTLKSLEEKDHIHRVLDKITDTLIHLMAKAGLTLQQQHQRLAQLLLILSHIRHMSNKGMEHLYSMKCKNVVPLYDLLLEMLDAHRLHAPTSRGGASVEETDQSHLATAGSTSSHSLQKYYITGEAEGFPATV
Procedure: CCTE_Deisenroth_AIME_384WELL (AIME metabolism assay) is a cell-based, single-readout assay that uses VM7Luc4E2, a human mammary gland/breast cell line, with measurements taken at 24 hour after chemical dosing in a 384-well plate.CCTE_Deisenroth_AIME_384WELL_LUC_Active is one of four assay components measured or calculated from the CCTE_Deisenroth_AIME_384WELL assay. It is designed to make measurements of luciferase induction, a form of inducible reporter, as detected with bioluminescence signals by luciferase-coupled ATP quantitation technology.CCTE_Deisenroth_AIME_384WELL_LUC_Active is a component of the CCTE_Deisenroth_AIME_384WELL assay that measures the effect of retroftting the VM7Luc ERTA assay with the Alginate Immobolization of Metabolic Enzymes (AIME) metabolism method. AIME is optimized to impart phase I hepatic metabolism using phenobarbital/beta-naphthoflavone induced hepatic S9 from male Sprague Dawley rats. Parent chemicals are incubated for 2 hours in the AIME assay prior to transfer to the VM7Luc ERTA assay plate. […] This endpoint evaluates reporter induction in metabolism positive mode. Using a type of inducible reporter in VM7Luc cells, gain-of-signal activity can be used to understand changes in the reporter gene as they relate to xenobiotic metabolism and the gene ESR1. This assay endpoint, CCTE_Deisenroth_AIME_384WELL_LUC_Active, was analyzed in the positive analysis fitting direction relative to 17beta-estradiol as the positive control in the ERTA assay. To generalize the intended target to other relatable targets, this assay endpoint is annotated to the nuclear receptor intended target family, where the subfamily is steroidal.
The AIME procedure consists of a preparative "pre-stamping" step using a barium chloride/poly-L-lysine (PLL) solution followed by "stamping" the lid in alginate-hepatic S9 (metabolism positive) or alginate-water (metabolism negative) to form microspheres. Once stamping is completed, the AIME lids are placed in duplicate microplates (metabolism positive or negative) containing chemical solutions and incubated for two hours to facilitate metabolic reactions. The conditioned medium, containing parent chemical or metabolites, is then transferred to the cell-based VM7Luc Estrogen Receptor Transactivation Assay (ERTA) for 24 hours. A typical experimental design tests a 10-point concentration series (0.002 - 200 uM) for 8 compounds (96-well format)1 or 32 compounds (384-well format)2 in single technical replicate. AIME assay controls include trans-stilbene (bioactivated control) and ethylparaben (bioinactivated control). ERTA assay plate controls include 17-beta estradiol (positive control) and DMSO (solvent control). Experiments typically comprise a minimum of four experimental replicates (n=4).

Structure (SMILES) | outcome | AC50
O=c1[nH]c2ccc(S(=O)CCN3CCC(Cc4ccc(F)cc4)CC3)cc2o1 (configuration not stated) | inactive | –
CC(C)CCO | inactive | –
COc1cccc(-c2ccc(/C=C\CN3CCCCCC3)cc2Cl)c1 | inactive | –
Cn1c(=O)cc(Oc2ccc(F)cc2F)c2cnc(NCC(C)(C)O)nc21 | inactive | –
O=C(O)c1cccc(Oc2ccccc2)c1 | inactive | –
CCCC(=O)OCC | inactive | –
C=CC(=C)CCC=C(C)C | inactive | –
COc1ccc2sc(C(=O)Nc3nnn[nH]3)c(OC(C)C)c2c1 | inactive | –
Nc1ccc(Nc2ccccc2)cc1 | – | 114 µM (active)
Cc1ccc(N)cc1O | inactive | –
O=c1n(CC2CO2)c(=O)n(CC2CO2)c(=O)n1CC1CO1 (configuration not stated) | inactive | –
CCCCCCCCO | inactive | –
